# Results as given in PMC4336329 (PLoS ONE, 2015).
# The whole screen tested about 310,000 compounds, of which about 14,000 (4.5%) showed an effect of 50% or more. The effect is printed as a negative number. The sample holds strong results, similar compounds and a random draw of the others, so the mix is not that of the screen.
# Target: human ether-à-go-go-related gene (hERG) potassium channel (human, UniProt Q12809)
# Experiment: primary screen, population patch clamp on CHO cells stably expressing hERG; higher = less effect of the substance
# 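Note: peak tail current of the secondary pulse compared with the same well before compound.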
# Sequence of human ether-à-go-go-related gene (hERG) potassium channel (Q12809 whole entry, looked up): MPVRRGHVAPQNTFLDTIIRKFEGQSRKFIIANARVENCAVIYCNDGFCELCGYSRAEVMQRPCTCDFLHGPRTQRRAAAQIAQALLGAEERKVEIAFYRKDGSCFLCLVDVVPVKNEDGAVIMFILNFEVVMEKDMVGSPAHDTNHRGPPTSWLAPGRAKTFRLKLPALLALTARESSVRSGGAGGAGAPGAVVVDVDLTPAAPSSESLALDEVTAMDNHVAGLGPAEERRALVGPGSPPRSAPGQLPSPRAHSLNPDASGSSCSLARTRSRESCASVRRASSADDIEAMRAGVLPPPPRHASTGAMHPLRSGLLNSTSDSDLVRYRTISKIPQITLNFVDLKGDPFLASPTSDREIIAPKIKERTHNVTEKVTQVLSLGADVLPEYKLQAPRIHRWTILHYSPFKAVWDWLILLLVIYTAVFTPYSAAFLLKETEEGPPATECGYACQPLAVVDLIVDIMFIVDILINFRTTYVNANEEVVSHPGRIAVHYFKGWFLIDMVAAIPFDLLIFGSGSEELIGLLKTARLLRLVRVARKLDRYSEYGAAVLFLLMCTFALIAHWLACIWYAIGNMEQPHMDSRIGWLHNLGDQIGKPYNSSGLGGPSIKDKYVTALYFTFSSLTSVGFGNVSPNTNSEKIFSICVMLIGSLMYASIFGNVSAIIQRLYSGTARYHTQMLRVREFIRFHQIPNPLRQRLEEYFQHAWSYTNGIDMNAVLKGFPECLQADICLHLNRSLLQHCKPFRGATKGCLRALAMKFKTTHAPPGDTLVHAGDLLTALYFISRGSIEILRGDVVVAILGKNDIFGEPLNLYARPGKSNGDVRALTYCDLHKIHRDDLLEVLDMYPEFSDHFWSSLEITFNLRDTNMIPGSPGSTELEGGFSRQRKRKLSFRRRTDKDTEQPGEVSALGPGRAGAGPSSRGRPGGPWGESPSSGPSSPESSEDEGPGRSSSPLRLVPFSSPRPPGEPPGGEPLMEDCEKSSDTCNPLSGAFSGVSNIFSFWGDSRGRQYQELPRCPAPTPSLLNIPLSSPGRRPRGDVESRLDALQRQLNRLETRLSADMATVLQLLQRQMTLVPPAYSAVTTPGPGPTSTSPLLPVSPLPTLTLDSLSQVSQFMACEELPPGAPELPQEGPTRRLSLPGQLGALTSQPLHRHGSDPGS
row,Compound,"hERG current change (%, negative = inhibition) at 10uM"
1,CCOCCCNC(=O)c1cc(-c2ccc(Br)s2)nc2ccccc12,15%
2,Cc1cccc(OCC(O)Cn2ccnc2C)c1 (stereo not drawn),-9.12%
3,CN(C)CCCN(Cc1ccccc1)C(=S)Nc1ccc(F)c(Cl)c1,-24.3%
4,CCc1ccc(NC(=O)C(=O)N/N=C(\C)CC(=O)Nc2ccccn2)cc1,-8.33%
5,Cc1ccc(NC(=O)C2(C)Cc3ccccc3C(=O)O2)cc1 (stereo not drawn),-5.03%
6,Fc1ccc(C(CCNCc2ccccn2)c2ccc(Cl)cc2)cc1 (stereo not drawn),-77.5%
7,COc1ccc(Cl)cc1NC(=O)CN1CCN(Cc2ccccc2)CC1,-68.9%
8,O=C(Nc1ccccc1F)NC1CCN(Cc2nnnn2Cc2ccc(F)cc2)CC1,-69.2%
9,Cc1oc(-c2cccc(C(F)(F)F)c2)nc1CN1CCC[C@H]1CO,-35%
10,S=C(NCc1cccnc1)Nc1cccc(Cl)c1,-9.78%
11,C[C@H]1CN=C(Nc2ccccc2)N1CC1CCCCCC1,-24.5%
12,Cc1oc2c(CN3CCCCC3C)c(O)ccc2c(=O)c1-c1ccc(Br)cc1 (stereo not drawn),-50.9%
13,Cc1ccc(C)c(OCC(O)CN2CCC(CN3C(=O)c4cccc5cccc(c45)C3=O)CC2)c1.Cl (stereo not drawn),-68.2%
14,C=C(C)COc1ccc(-c2[nH]ncc2Oc2ccccc2OCC)c(O)c1,4.65%
15,CC(=O)Nc1ccc2nc(CN3CCN(CC(C)C)C(CCO)C3)ccc2c1 (stereo not drawn),17%
16,COc1ccc(NC(=O)c2cncn2-c2ccccc2)cc1,13.7%
17,COc1cccc(OC)c1OCCNCC1COc2ccccc2O1.Cl (stereo not drawn),-22.5%
18,O=C(COC(=O)c1cc[n+]([O-])cc1)Nc1ccc(Cl)cc1[N+](=O)[O-],15.6%
19,CC1CCCCC1NC(=O)CCS(=O)(=O)c1cc2c(cc1Cl)NC(=O)CO2 (stereo not drawn),-30.5%
20,OCC(O)/C=N/Nc1nc2ccccc2s1 (stereo not drawn),14%
21,C=CCc1c(C)nc(-c2ccccc2)nc1N/N=C(\C)c1ccc(N)cc1,-0.357%

row,Compound,"hERG current change (%, negative = inhibition) at 10uM"
1,CCN1C(=O)C(CC(=O)Nc2ccc(OC)cc2)N(CCN2CCOCC2)C1=S (stereo not drawn),-4.13%
2,CCOc1ccc(N=Cc2c(O)n(-c3ccc(C)c(C)c3)c(=O)[nH]c2=O)cc1,-1.8%
3,COc1ccc2c(c1)c(C(=O)N/N=C/c1cccc(Br)c1)c(C)n2C,-15.9%
4,O=C(Nc1ccc(Cl)cc1)C1CCCN1C(=O)NCc1ccccc1 (stereo not drawn),10.2%
5,CC(=O)N1CCN(c2ccc(Nc3ncnc4c3oc3ccccc34)cc2)CC1.Cl,-65.9%
6,CNC(CC(C)C)C(=O)NC1C(=O)NC(CC(N)=O)C(=O)NC2C(=O)NC3C(=O)NC(C(=O)NC(C(=O)O)c4cc(O)cc(O)c4-c4cc3ccc4O)C(O)c3ccc(c(Cl)c3)Oc3cc2cc(c3OC2OC(CO)C(O)C(O)C2OC2C[C@](C)(N)C(O)C(C)O2)Oc2ccc(cc2Cl)C1O (stereo partly drawn),9.61%
7,CCC(C(=O)N1CC2(C)CC1CC(C)(C)C2)N1C(=O)c2ccccc2C1=O (stereo not drawn),-18.3%
8,CC(C)C[C@H]1CN=C(Nc2ccccc2)N1CC(C)C,-3.04%
9,Cc1ccc(-n2ncc3c2CC(C)(C)CC3NC(=O)CCN2CCCO2)cc1 (stereo not drawn),-37.7%
10,Cc1ccc(OCC(=O)N2CCCCCCC2)cc1,7.87%
11,O=C(CSc1nnc(Cc2cc(=O)[nH]c(=O)[nH]2)n1-c1ccc(Cl)cc1)NC1CCCC1,10.7%
12,O=C(CN1CCC(NC(=O)c2ccccc2)CC1)NCc1ccccc1F,-20.6%
13,Cl.Fc1ccc(Nc2nc(N3CCOCC3)nc(N3CCOCC3)n2)cc1,4.26%
14,CN(C)CCN(CC1CCCN(Cc2ccccc2F)C1)C(=O)Cc1c(F)cccc1F (stereo not drawn),-9.05%
15,CCOc1ccccc1C(=O)NCC(=O)N(C)Cc1cccnc1,-3.07%
16,C=CCOc1ccc(Br)cc1CNC(C)(C)C.Cl,-14.7%
17,COC(=O)C1=C(C)N(Cc2ccccc2)C(=O)N[C@H]1c1ccco1,5.95%
18,CCN1CCN(CCNC(=O)C2CCN(Cc3nc(-c4ccc(Cl)cc4)oc3C)CC2)CC1,1.11%
19,CC(C)CN(CC(C)C)C(=O)COc1ccccc1C(N)=O,7.55%
20,O=[N+]([O-])c1ccc(N2CCCC2)c2ncccc12,8.6%
21,O=C(N/N=C/c1ccc(OC(=O)c2cccc(Br)c2)cc1)c1cccnc1,11.4%

row,Compound,"hERG current change (%, negative = inhibition) at 10uM"
1,CCOC(=O)CN1C(=O)COc2ccc(Cl)cc21,19.2%
2,CCOC(=O)C1CCCN(Cc2nc3ccc([N+](=O)[O-])cc3c(=O)n2-c2ccc(OC)cc2OC)C1 (stereo not drawn),-28.9%
3,O=C(O)C(=O)O.O=[N+]([O-])c1ccc(OCCCCN2CCc3ccccc3C2)cc1,-76.3%
4,COCCN(CCOC)S(=O)(=O)c1ccc(C(=O)Nc2ccncc2)cc1,-11.6%
5,CCOCC(=O)N1CCN(c2cccc(Cl)c2)CC1,8.4%
6,O=C(Cn1ncc2c3ccccc3n(Cc3ccccc3F)c2c1=O)N1CCC2(CC1)OCCO2,-72.8%
7,Br.N=c1n(CCN2CCOCC2)c2ccccc2n1CC(=O)c1cccc([N+](=O)[O-])c1,-42.2%
8,COCCNC(=O)CCC1CCN(Cc2ccc(-c3ccccc3)cc2)CC1,-63.6%
9,O=C(NC1CCCC1)c1ccc(CSc2nc3ccncc3n2Cc2ccc(F)cc2)cc1,-40.7%
10,CCCc1cc(=O)oc2c(C)c(OCC(=O)NCCN3CCOCC3)ccc12,-31.6%
11,COc1cccc(-c2cnc(NCc3cc(Cl)ccc3O)n2C)c1.O=C(O)C(=O)O,-24.1%
12,C=CCN(Cc1ccc(Cl)s1)C(=O)CNC(=O)CNC(=O)c1ccc(Cl)cc1Cl,-70.6%
13,COc1cc(OC)c(CN2CCN(c3ccc(F)cc3)CC2)cc1Br,-70.3%
14,CCOc1ccc(NC(=O)C2CCCN(c3c(CC)c(C)nc4ncnn34)C2)cc1 (stereo not drawn),-65.8%
15,CCn1c(CCC(=O)N(C)CC(=O)Nc2cccc(F)c2)nc2cc(S(=O)(=O)N(C)C)ccc21,-19.3%
16,COC(=O)C1=C(C(=O)OC)[C@@H]2N(C)c3ccc(OC)cc3[C@@]23C[C@@H](C(=O)OC)N(C(=O)C2CCC2)C3=N1,-50%
17,Cn1nc(C(=O)Nc2ccccc2N2CCOCC2)ccc1=O,-24.4%
18,COc1ccc(C(=O)NCC(=O)OCc2ccc([N+](=O)[O-])cc2)cc1,-58.3%
19,Cc1cc(N2CCN(c3nc(-c4ccccc4)cs3)CC2)c2ccccc2n1,-23.3%
20,O=S(=O)(c1cccc(F)c1)N1CCC(CO)(Cc2cccc(F)c2)CC1,-18.2%
21,Cc1cc(C)nc(-n2nc(C)cc2NC(=O)CN2CCCC(C)C2)n1 (stereo not drawn),-56%
